{"source": "the supplement of paper PMC8728848", "assay_in_all_cases": "glycan array binding signal (z-score within array); higher = stronger binding", "key": {"[1]": {"test_system": "Fuc(a1-2)[GalNAc(a1-3)]Gal(b1-3)GlcNAc(b1-2)Man(a1-3)[Fuc(a1-2)[GalNAc(a1-3)]Gal(b1-3)GlcNAc(b1-2)Man(a1-6)]Man(b1-4)GlcNAc(b1-4)GlcNAc", "details": "glycan notation: IUPAC condensed, linker removed", "method_in_brief": "(§1)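 Negative Z-scores can be read as non-binding. The Z-score is calculated within each array and then averaged across arrays of one protein sequence at different concentrations or buffers and across linkers. Arrays, 3228 in all, were curated from the Consortium for Functional Glycomics database and kept only where the protein sequence was available.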"}, "[2]": {"test_system": "Fuc(a1-2)[GalNAc(a1-3)]Gal(b1-4)GlcNAc(b1-2)Man", "details": "glycan notation: IUPAC condensed, linker removed", "method_in_brief": "as §1"}, "[3]": {"test_system": "Fuc(a1-2)[GalNAc(a1-3)]Gal(b1-4)GlcNAc(b1-6)GalNAc", "details": "glycan notation: IUPAC condensed, linker removed", "method_in_brief": "as §1"}, "[4]": {"test_system": "Fuc(a1-2)[GalNAc(a1-3)]Gal", "details": "glycan notation: IUPAC condensed, linker removed", "method_in_brief": "as §1"}, "[5]": {"test_system": "Fuc(a1-2)[GalNAc(a1-3)]Gal(b1-3)GlcNAc", "details": "glycan notation: IUPAC condensed, linker removed", "method_in_brief": "as §1"}, "[6]": {"test_system": "Fuc(a1-2)[GalNAc(a1-3)]Gal(b1-4)GlcNAc", "details": "glycan notation: IUPAC condensed, linker removed", "method_in_brief": "as §1"}, "[7]": {"test_system": "Fuc(a1-2)[GalNAc(a1-4)]Gal(b1-4)GlcNAc", "details": "glycan notation: IUPAC condensed, linker removed", "method_in_brief": "as §1"}, "[8]": {"test_system": "Fuc(a1-3)[Gal(b1-4)]GlcNAc(b1-2)Man(a1-6)[Gal(b1-4)GlcNAc(b1-2)Man(a1-3)]Man(b1-4)GlcNAc(b1-4)GlcNAc", "details": "glycan notation: IUPAC condensed, linker removed", "method_in_brief": "as §1"}, "[9]": {"test_system": "Fuc(a1-2)[GalNAc(a1-3)]Gal(b1-4)[Fuc(a1-3)]GlcNAc", "details": "glycan notation: IUPAC condensed, linker removed", "method_in_brief": "as §1"}, "[10]": {"test_system": "Fuc(a1-2)[GalNAc(b1-3)]Gal", "details": "glycan notation: IUPAC condensed, linker removed", "method_in_brief": "as §1"}, "[11]": {"test_system": "Fuc(a1-2)[GalNAc(a1-3)]Gal(b1-4)Glc", "details": "glycan notation: IUPAC condensed, linker removed", "method_in_brief": "as §1"}, "[12]": {"test_system": "Fuc(a1-2)[GalNAc(a1-3)]Gal(b1-3)GlcNAc(b1-3)GalNAc", "details": "glycan notation: IUPAC condensed, linker removed", "method_in_brief": "as §1"}, "[13]": {"test_system": "Fuc(a1-2)[GalNAc(a1-3)]Gal(b1-4)GlcNAc(b1-2)Man(a1-3)[Fuc(a1-2)[GalNAc(a1-3)]Gal(b1-4)GlcNAc(b1-2)Man(a1-6)]Man(b1-4)GlcNAc(b1-4)GlcNAc", "details": "glycan notation: IUPAC condensed, linker removed", "method_in_brief": "as §1"}, "[14]": {"test_system": "Fuc(a1-2)[GalNAc(a1-3)]Gal(b1-4)GlcNAc(b1-3)Gal(b1-4)GlcNAc(b1-3)Gal(b1-4)GlcNAc", "details": "glycan notation: IUPAC condensed, linker removed", "method_in_brief": "as §1"}, "[15]": {"test_system": "Fuc(a1-2)[GalNAc(a1-3)]Gal(b1-4)[Fuc(a1-3)]GlcNAc(b1-3)GalNAc", "details": "glycan notation: IUPAC condensed, linker removed", "method_in_brief": "as §1"}, "[16]": {"test_system": "Fuc(a1-2)[GalNAc(a1-3)]Gal(b1-3)GlcNAc(b1-6)GalNAc", "details": "glycan notation: IUPAC condensed, linker removed", "method_in_brief": "as §1"}, "[17]": {"test_system": "Fuc(a1-2)[GalNAc(a1-3)]Gal(b1-4)GlcNAc(b1-3)Gal(b1-4)GlcNAc", "details": "glycan notation: IUPAC condensed, linker removed", "method_in_brief": "as §1"}, "[18]": {"test_system": "Fuc(a1-2)[GalNAc(a1-3)]Gal(b1-4)GlcNAc(b1-3)GalNAc", "details": "glycan notation: IUPAC condensed, linker removed", "method_in_brief": "as §1"}, "[19]": {"test_system": "Fuc(a1-3)[Gal(b1-4)]Glc6S", "details": "glycan notation: IUPAC condensed, linker removed", "method_in_brief": "as §1"}, "[20]": {"test_system": "Fuc(a1-3)[Gal(b1-4)]GlcNAc(b1-2)Man", "details": "glycan notation: IUPAC condensed, linker removed; mutation: R125K", "method_in_brief": "as §1"}}, "note": "The entries come from a sample that favours the strongest signals as a whole.", "data": [{"substance": "MpAFP RI GFP (Marinomonas primoryensis)", "values": [{"measurement": "glycan array binding signal (z-score)", "setting": "[1]", "result": -0.022}, {"measurement": "glycan array binding signal (z-score)", "setting": "[2]", "result": -0.489}, {"measurement": "glycan array binding signal (z-score)", "setting": "[3]", "result": -0.439}, {"measurement": "glycan array binding signal (z-score)", "setting": "[4]", "result": -0.389}]}, {"substance": "Neurocan (Homo sapiens), O14594", "values": [{"measurement": "glycan array binding signal (z-score)", "setting": "[4]", "result": -0.021}]}, {"substance": "6RG (Lolium perenne), B9U140", "values": [{"measurement": "glycan array binding signal (z-score)", "setting": "[5]", "result": -0.169}, {"measurement": "glycan array binding signal (z-score)", "setting": "[6]", "result": -0.075}]}, {"substance": "6RG (Lolium perenne)", "values": [{"measurement": "glycan array binding signal (z-score)", "setting": "[7]", "result": -0.148}, {"measurement": "glycan array binding signal (z-score)", "setting": "[8]", "result": -0.247}]}, {"substance": "Aggrecan (Rattus norvegicus), NP_071526", "values": [{"measurement": "glycan array binding signal (z-score)", "setting": "[1]", "result": -0.131}, {"measurement": "glycan array binding signal (z-score)", "setting": "[9]", "result": 0.401}, {"measurement": "glycan array binding signal (z-score)", "setting": "[10]", "result": 17.3}]}, {"substance": "wLAT-1A (Homo sapiens), Q01650", "values": [{"measurement": "glycan array binding signal (z-score)", "setting": "[11]", "result": 0.692}]}, {"substance": "PILRb (Mus musculus), Q2YSF2", "values": [{"measurement": "glycan array binding signal (z-score)", "setting": "[12]", "result": 1.35}, {"measurement": "glycan array binding signal (z-score)", "setting": "[13]", "result": -0.328}, {"measurement": "glycan array binding signal (z-score)", "setting": "[14]", "result": -0.069}, {"measurement": "glycan array binding signal (z-score)", "setting": "[15]", "result": 11.4}, {"measurement": "glycan array binding signal (z-score)", "setting": "[9]", "result": 2.67}, {"measurement": "glycan array binding signal (z-score)", "setting": "[8]", "result": -0.477}]}, {"substance": "CHI3L1 (Homo sapiens), P36222", "values": [{"measurement": "glycan array binding signal (z-score)", "setting": "[16]", "result": -0.064}, {"measurement": "glycan array binding signal (z-score)", "setting": "[17]", "result": -0.12}, {"measurement": "glycan array binding signal (z-score)", "setting": "[18]", "result": -0.124}, {"measurement": "glycan array binding signal (z-score)", "setting": "[10]", "result": 0.059}, {"measurement": "glycan array binding signal (z-score)", "setting": "[19]", "result": -0.082}]}, {"substance": "Siglec-8 (Homo sapiens), Q9NYZ4", "values": [{"measurement": "glycan array binding signal (z-score)", "setting": "[17]; mutation: R125K", "result": -0.346}, {"measurement": "glycan array binding signal (z-score)", "setting": "[3]; mutation: R125K", "result": -0.119}, {"measurement": "glycan array binding signal (z-score)", "setting": "[6]; mutation: R125K", "result": -0.376}, {"measurement": "glycan array binding signal (z-score)", "setting": "[20]", "result": -0.3}]}, {"substance": "Avaren (Actinomycete K97)", "values": [{"measurement": "glycan array binding signal (z-score)", "setting": "[16]", "result": -0.139}, {"measurement": "glycan array binding signal (z-score)", "setting": "[7]", "result": -0.123}]}]}
